{
  "source": "PubChem BioAssay AID1053188",
  "about": "(Broad Institute, 2014)",
  "note": "Several values for one entry are separate records, joined by “and”; a condition that tells them apart may be missing. Equal values may be shown once. In all, about 83,000 compounds went through this assay and about 780 (0.94%) were called active.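 The calls were made as follows: active = mean inhibition of at least 50% with a set share of replicates also reaching that level; inconclusive = no clear call, values can overlap the other calls; inactive = the rest.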 This excerpt belongs to a sample that is enriched for actives. Some structures have more than one record in an assay (separate samples or runs), and their calls can disagree.",
  "data": [
    {"experiment": "CD40 pathway blockade in BL2 B cells – cell-based, luciferase reporter, single point, primary screen (AID 1053188);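 also: 0% = neutral control wells and 100% = IKK inhibitor VII at 50 µM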", "details": "BL2 NF-kB luciferase reporter, CD40L-induced, 4 h, stronger effect = higher value; at 10 µM unless noted", "values": [
      {"smiles": "CN(Cc1ccc2nsnc2c1)Cc1nc(Cc2cccc(F)c2)no1", "inhibition": "3.82% (inactive)"},
      {"smiles": "O=C(NC(=O)c1ccccc1)NC(=O)c1ccccc1", "inhibition": "-13.8% (inactive)"},
      {"smiles": "Cc1ccc2cccc([N+](=O)[O-])c2n1", "inhibition": "-0.702% (inactive)"},
      {"smiles": "CN(C)CCCN(C(=O)c1ccc(S(=O)(=O)N2CCCCCC2)cc1)c1nc2cc3c(cc2s1)OCCO3", "inhibition": "-0.778% (inactive)"},
      {"smiles": "C[C@@H]1CN([C@@H](C)CO)C(=O)c2cc(C#CCc3ccccc3)cnc2O[C@@H]1CN(C)C(=O)C1CCOCC1", "inhibition": "65% [at 25 µM] (active)"},
      {"smiles": "O=C(Nc1nnc(C2CC2)s1)c1ccccn1", "inhibition": "12.5% (inactive)"},
      {"smiles": "O=C(Nc1cccc(C(F)(F)F)c1)c1cnccn1", "inhibition": "-0.813% (inactive)"},
      {"smiles": "Cc1nc2cc3c(cc2s1)OCO3", "inhibition": "3.54% (inactive)"},
      {"smiles": "CCC(C)N(C(=O)COC(=O)c1nc(Cl)ccc1Cl)C1CCS(=O)(=O)C1", "note": "(stereo not drawn)", "inhibition": "3.49% (inactive)"},
      {"smiles": "C/C=C/c1ccc(C2[C@H]3CNC[C@@H]2N3CC2CCOCC2)cc1", "note": "(stereo partly drawn)", "inhibition": "9.41% (inactive)"},
      {"smiles": "CCOc1ccc(S(=O)(=O)N2CCC(C(=O)OCc3ccc(OC)cc3)CC2)cc1", "inhibition": "0.411% (inactive)"},
      {"smiles": "O=C1C(Cl)=C(Oc2ccccc2)C(=O)c2ccccc21", "inhibition": "100% (active)"},
      {"smiles": "CC(C)C#Cc1ccc([C@@H]2[C@@H](C#N)N(C(=O)C3CC3)[C@@H]2CO)cc1", "inhibition": "3.05% [at 25 µM] (inactive)"},
      {"smiles": "O=C(C1CCCCC1)N1C[C@@H]2N[C@H](C1)C2c1ccc(-c2cccc(F)c2)cc1", "note": "(stereo partly drawn)", "inhibition": "26.1% (inactive) and -22.9% (inactive)"},
      {"smiles": "CN1CCC(N(C)C(=O)c2ccc(Cl)c(S(=O)(=O)Nc3ccc(Cl)cc3)c2)CC1", "inhibition": "-2.41% (inactive)"},
      {"smiles": "CS(=O)(=O)N1C[C@@H]2C(c3ccccc3)[C@H](C1)N2CC(F)(F)F", "note": "(stereo partly drawn)", "inhibition": "8.84% (inactive) and 23.5% (inactive)"},
      {"smiles": "N#C[C@@H]1[C@H](c2ccccc2-c2ccccc2)[C@H](CO)N1c1ncc(-c2ccccc2)s1", "inhibition": "-4.27% [at 25 µM] (inactive)"},
      {"smiles": "CCOc1ccc(NC(=O)NNC(=O)c2ccc(Cl)cc2Cl)cc1", "inhibition": "10.3% (inactive)"},
      {"smiles": "COc1ccc(NS(=O)(=O)c2ccc(N3CCOCC3)c(NC(=O)/C=C/C(=O)O)c2)cc1", "inhibition": "2.43% (inactive)"},
      {"smiles": "O=C(C1CCOCC1)N1CC(=O)N2[C@H](CO)[C@@H](c3ccc(C#CC4CCCC4)cc3)[C@H]2C1", "inhibition": "-2.24% (inactive)"},
      {"smiles": "CCNC(=O)C1(C)CCCN1C(=O)c1ccc(N(C)C)cc1", "note": "(stereo not drawn)", "inhibition": "-1.06% (inactive)"},
      {"smiles": "C=C(C)C[C@H]1CCn2cc(nn2)COCCNC1=O", "inhibition": "4.24% [at 25 µM] (inactive)"},
      {"smiles": "Oc1c(Cl)cc(Cl)c(Cl)c1Cc1c(O)c(Cl)cc(Cl)c1Cl", "inhibition": "90.9% (active)"},
      {"smiles": "Cc1cc(C(=O)OC(C)C(=O)NC2CCCCC2C)c(C)o1", "note": "(stereo not drawn)", "inhibition": "16.2% (inactive)"},
      {"smiles": "N#C[C@@H]1[C@@H](c2ccc(C#Cc3cccc(F)c3)cc2)[C@@H](CO)N1C(=O)C1CCC1", "inhibition": "-11.1% (inactive)"},
      {"smiles": "CCC1CCC2(CC1)NC(=O)N(CC(=O)Nc1ccc(OC)cc1)C2=O", "note": "(stereo not drawn)", "inhibition": "-0.377% (inactive)"},
      {"smiles": "N/C(=N\\OC(=O)Cc1ccc([N+](=O)[O-])cc1)c1ccccn1", "inhibition": "64.7% (active)"},
      {"smiles": "COc1ccccc1C(=O)NC(=O)COC(=O)C1CC1", "inhibition": "-63% (inactive)"},
      {"smiles": "CC(C)NC(=O)N1[C@H](C#N)[C@H](c2ccc(C#CC3CCCCC3)cc2)[C@H]1CO", "inhibition": "52.1% (active)"},
      {"smiles": "COc1ccccc1C(=O)NC(CCSC)C(=O)NNC(=O)c1ccccc1C", "note": "(stereo not drawn)", "inhibition": "0.904% (inactive)"},
      {"smiles": "CS(=O)(=O)N1[C@H](C#N)[C@H](c2ccc(C#CC3CCCC3)cc2)[C@H]1CO", "inhibition": "-13.6% [at 25 µM] (inactive)"},
      {"smiles": "Cc1cnc(NC(=O)c2ccccn2)s1", "inhibition": "48.8% (active)"},
      {"smiles": "Cc1cccn2c(CNCC(C)Oc3cccnc3)c(C(=O)N3CCOCC3)nc12", "note": "(stereo not drawn)", "inhibition": "9.25% (inactive)"},
      {"smiles": "O=C(Nc1ccc(N2CCCCC2)cc1)c1cc(S(=O)(=O)N2CCOCC2)ccc1F", "inhibition": "-16.8% (inactive)"},
      {"smiles": "Cn1cnc(S(=O)(=O)N2C[C@@H]3N[C@H](C2)C3c2ccc(-c3ccccc3F)cc2)c1", "note": "(stereo partly drawn)", "inhibition": "52.9% [at 25 µM] (active) and 10.8% [at 25 µM] (inactive)"},
      {"smiles": "Cc1ccsc1C(=O)OCC(=O)c1cc2ccccc2o1", "inhibition": "-95.3% (inactive)"},
      {"smiles": "Cc1ccc(CNC(=O)COC(=O)C2CCC2)cc1", "inhibition": "-4.82% (inactive)"},
      {"smiles": "COc1cc(C(=O)Nc2ncccc2C)ccc1OCC(=O)N1CCOCC1", "inhibition": "6.83% (inactive)"},
      {"smiles": "Fc1ccccc1COc1ccccc1CNCc1ccncc1", "inhibition": "0.766% (inactive)"},
      {"smiles": "N#C[C@H]1[C@@H](c2ccc(C#CC3CCCC3)cc2)[C@H](CO)N1C(=O)Nc1ccc(F)cc1", "inhibition": "12% (inactive)"},
      {"smiles": "O=C(C[C@H]1C=C[C@@H](NC(=O)c2cnccn2)[C@H](CO)O1)NCc1ccccc1F", "inhibition": "3.55% [at 25 µM] (inactive)"},
      {"smiles": "O=C(NCCc1ccc(F)cc1)c1ccc(S(=O)(=O)N2CCCCC2)cc1", "inhibition": "-1.19% (inactive)"},
      {"smiles": "CCc1noc(C)c1C(=O)N1CCN(S(=O)(=O)c2cccc(C(F)(F)F)c2)CC1", "inhibition": "1.62% (inactive)"},
      {"smiles": "CCCN(CC(=O)Nc1ccccc1C)C(=O)c1ccc(OCC(=O)N2CCOCC2)c(OCC)c1", "inhibition": "23.3% (active)"},
      {"smiles": "O=C(Nc1cccc(-c2cscn2)c1)C1CCN(Cc2ccsc2)CC1", "inhibition": "-0.734% (inactive)"},
      {"smiles": "COc1ccccc1C(=O)NC(CCSC)C(=O)N1CCN(C(C)=O)CC1", "note": "(stereo not drawn)", "inhibition": "7.42% (inactive)"},
      {"smiles": "CN(C)C(=O)c1ccc(-c2ccc(C3[C@@H]4CN(C(=O)Nc5ccccc5)C[C@H]3N4)cc2)cc1", "note": "(stereo partly drawn)", "inhibition": "8.08% [at 25 µM] (inactive)"},
      {"smiles": "O=C(NCC1CCCO1)c1cc2c(s1)CCCC2", "note": "(stereo not drawn)", "inhibition": "-65.3% (inactive)"}
    ]}
  ]
}
